Bioassay records as filed in PubChem BioAssay.
Pol kappa inh = qHTS for Inhibitors of Polymerase Kappa; DNA polymerase kappa (Homo sapiens), Q9UBT6; purified Pol kappa, fluorescent DNA synthesis assay, 10 min; Potency, µM (doses to about 107 µM), actives largely listed as inhibitors; 0.53% of 400,000 active; AID 588579, 2011
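Enzyme at 10 nM met test compounds for 15 min at room temperature. Substrate addition (50 nM final) began the reaction, which was monitored by fluorescence at 0 and 10 min.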
POLI inh = qHTS for Inhibitors of Polymerase Iota | DNA polymerase iota (Homo sapiens), Q9UNA4 | Pol iota fluorescent replication assay, 10 min | Potency, µM (top dose mostly 115 µM), actives largely listed as inhibitors | 1% of 390,000 active | AID 588590, 2011
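Fluorescent replication assay read twice, at 0 min and 10 min after adding 50 nM (final) substrate. Enzyme (10 nM) and compounds were first incubated 15 min at room temperature; enzyme-free buffer wells were negative controls.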
POLH inh = qHTS for Inhibitors of Polymerase Eta. DNA polymerase eta (Homo sapiens), Q9Y253. Potency, µM (top dose mostly 114 µM), most hits filed as inhibitors. AID 588591, 2011. recombinant Pol eta, fluorescent DNA replication assay. 1.2% of 390,000 active
Target sequence (Q9Y253 whole entry, looked up): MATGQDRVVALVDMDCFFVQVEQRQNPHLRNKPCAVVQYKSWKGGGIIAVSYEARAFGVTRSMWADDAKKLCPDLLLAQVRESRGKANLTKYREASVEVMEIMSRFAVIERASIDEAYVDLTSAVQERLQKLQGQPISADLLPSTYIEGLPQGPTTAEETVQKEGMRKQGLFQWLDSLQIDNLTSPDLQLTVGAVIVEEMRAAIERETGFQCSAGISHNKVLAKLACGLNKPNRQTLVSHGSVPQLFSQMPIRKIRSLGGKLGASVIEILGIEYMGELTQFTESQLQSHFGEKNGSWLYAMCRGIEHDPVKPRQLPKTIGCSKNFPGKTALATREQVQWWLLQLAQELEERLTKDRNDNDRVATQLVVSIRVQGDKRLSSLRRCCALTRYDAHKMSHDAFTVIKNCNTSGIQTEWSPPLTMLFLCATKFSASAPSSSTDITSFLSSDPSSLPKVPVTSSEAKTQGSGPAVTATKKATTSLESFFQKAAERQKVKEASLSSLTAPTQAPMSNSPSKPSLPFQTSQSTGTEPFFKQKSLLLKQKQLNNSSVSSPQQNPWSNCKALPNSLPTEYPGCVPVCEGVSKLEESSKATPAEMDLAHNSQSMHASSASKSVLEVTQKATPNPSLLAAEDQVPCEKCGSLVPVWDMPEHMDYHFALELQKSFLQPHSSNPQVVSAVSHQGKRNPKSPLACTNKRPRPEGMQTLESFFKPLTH
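Pol eta (10 nM) was preincubated with compounds for 15 min at room temperature, after which fluorescent replication substrate (50 nM final) was added to start the reaction. Fluorescence was read kinetically at 0 and 10 min.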
PI5P4Ka inh = qHTS for Inhibitors of phosphatidylinositol 5-phosphate 4-kinase (PI5P4K); PI5P4Kalpha enzyme, ADP-Glo luminescence, 60 min; hits give low values; max response, %; 1.2% of 330,000 active; AID 652105, 2013; active = max response of -50% or lower; inconclusive = between -30% and -50%; inactive = -30% or higher; also: value at the top dose of about 77 µM
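ADP-Glo luminescence end-point read after a 60 min room-temperature kinase reaction of PI5P4Kalpha plus substrate, initiated with ATP at 5 microM final. Buffer: 0.038 M HEPES pH 7.4, EGTA, 0.1% CHAPS, 5% DMSO.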
FEN1 inh = qHTS Assay for the Inhibitors of Human Flap endonuclease 1 (FEN1); Recombinant FEN1 flap cleavage, fluorescence, 15 min; Potency, µM (series often up to 114 µM), hits mostly inhibitors; 0.35% of 390,000 active; AID 588795, 2011; also: nearly all actives have a fitted effect of over 65% in size
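Steps: FEN1 (10 nM) dispensed; compound added by pin tool; 15 min at room temperature; substrate added to 50 nM final; reads at 0 min and 15 min; data normalized and fitted (four-parameter Hill).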
POLB inh = qHTS Assay for Inhibitors of DNA Polymerase Beta | 1.3% of 340,000 active | AID 485314, 2010 | Pol beta primer extension/strand displacement, fluorescence kinetic | P06746 | Potency, µM (highest dose often 114 µM), most hits filed as inhibitors
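Reaction started by 50 nM substrate onto compound-treated Pol beta (10 nM, 15 min preincubation, room temperature); plates read at 0 min and 10 min. Normalized concentration-effect data fitted by four-parameter Hill equation.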
Large screens that a line does not name were inactive. This is a sample that favours compounds with a hit; in the whole collection about 2.8% have one here. Unless noted, calls follow the shape of the dose curve; as a rule, active = well fitted curve in the direction sought with a large enough effect; inconclusive = small, poorly fitted or top-dose-only effect, or another doubt; inactive = no such curve, though single readings can be large; an effect the other way counts as inactive or inconclusive.

NC1=CC(=O)C(=O)c2ccccc21	POLI inh inconclusive, POLH inh inconclusive (no result: POLB inh)
O=C(Nc1nc2c(F)cccc2s1)c1ccc(S(=O)(=O)N2CCCc3ccccc32)cc1	none (no result: PI5P4Ka inh)
O=C(Nc1nc2c(F)cc(F)cc2s1)c1ccc(S(=O)(=O)N2CCc3ccccc32)cc1	POLI inh inconclusive, POLB inh 32µM (no result: PI5P4Ka inh)
CCc1ccc(N2CC(C(=O)Nc3nc4ccc(S(C)(=O)=O)cc4s3)CC2=O)cc1 (stereo unspecified)	none
Cc1nn(C)c2ncc(C(N)=O)c(Oc3ccc(Cl)cc3)c12	none
COc1ccc(/C=C(/C(=O)N2CCCCC2C(=O)O)c2ccc(OC)c(OC)c2)cc1 (stereo unspecified)	POLI inh 79µM (no result: POLB inh)
CC[n+]1c(/C=C2\Sc3ccccc3N2C)ccc2cccc(C)c21	POLI inh inconclusive, POLH inh inconclusive, FEN1 inh 13µM, POLB inh 28µM
COc1ccc(/C=C2/SC(=S)N(CCCC(=O)Nc3ccc(O)cc3)C2=O)cc1OC	POLI inh inconclusive
COC(=O)c1cc(CC(=O)c2ccc(O)cc2O)c(C)o1	none (no result: PI5P4Ka inh)
C/C(Cc1ccccc1)=N\NC(=O)CNC(=O)c1ccccc1Br	none
Clc1ccc(C2Nc3cccc4cccc(c34)N2)c(Cl)c1	none (no result: POLB inh)
O=C(CCl)Nc1nc(-c2ccco2)c(-c2ccco2)s1	POLI inh inconclusive, POLH inh 12.6µM, POLB inh inconclusive
O=C(NCc1ccon1)C1CCC(=O)N(CCc2ccc(Cl)cc2)C1 (stereo unspecified)	none
Cc1ccc(C(=O)NCC(=O)OCc2nnc(-c3ccc([N+](=O)[O-])cc3)o2)s1	POLI inh inconclusive, POLH inh inconclusive, PI5P4Ka inh -61.8 (no result: POLB inh)
Cc1ccc(OCC(=O)N/N=C/C=C/c2ccco2)cc1	Pol kappa inh inconclusive, POLI inh 16µM, POLH inh 18µM, PI5P4Ka inh -64
CCOc1cc(/C=C2\C(=O)N(c3ccc(C(N)=O)cc3)N=C2C)ccc1OC(=O)c1cccs1	POLI inh inconclusive, POLH inh 50.1µM
CCOC(=O)CSc1nc(=O)n2cc(C)ccc2n1	none
COC(=O)c1ccc(CS(=O)(=O)c2ccc(F)cc2)o1	Pol kappa inh inconclusive, POLH inh 22µM, POLB inh 35µM
O=C(O)c1ccccc1N/C=C\[N+](=O)[O-]	POLI inh inconclusive, POLH inh inconclusive, POLB inh 25µM
CCOc1cc(/C=C2/C(=O)N(c3ccccc3)N=C2C)ccc1OC(=O)c1ccco1	POLI inh 1µM (no result: PI5P4Ka inh)
O=[N+]([O-])c1cc(Cl)ccc1N1CCCC1	none
Cc1ccc2nc(-c3ccc(Cl)c(NC(=O)COc4ccc(C(C)C)cc4)c3)oc2c1	POLI inh inconclusive (no result: PI5P4Ka inh)
O=c1c2ccccc2oc2ccccc12	none (no result: POLI inh, POLH inh, PI5P4Ka inh, FEN1 inh, POLB inh)
Cc1cc(C)cc(NC(=O)CCc2nc3sc4c(c3c(=O)[nH]2)CCCC4)c1	Pol kappa inh inconclusive, POLI inh 44.7µM, POLH inh 20µM, PI5P4Ka inh inconclusive (no result: POLB inh)
O=C1c2ccccc2-c2onc3ccc(NCCCn4ccnc4)c1c23	Pol kappa inh 20µM, POLI inh inconclusive, POLH inh 79µM, FEN1 inh 16µM, POLB inh 25µM (no result: PI5P4Ka inh)
CC1CCN(C(=O)c2[nH]cnc2C(=O)N[C@@H](C)c2ccccc2)CC1	none (no result: POLB inh)
Cc1csc(NC(=O)CSCC(=O)O)c1-c1nc2ccccc2s1	POLI inh inconclusive, POLH inh 89.1µM, FEN1 inh inconclusive
CCOC(=O)c1c(S(=O)(=O)NCC(C)c2ccccc2)c(C)n(C)c1C (stereo unspecified)	none
O=c1cc(CSc2ccc(Cl)cc2)[nH]c2[nH]n(-c3ccccc3)c(=O)c12	Pol kappa inh inconclusive, POLI inh inconclusive, PI5P4Ka inh inconclusive, POLB inh 40µM
CC(C)c1cccc(-c2ccc3c(c2)S(=O)(=O)c2cccc(C(=O)NCc4ccco4)c2C3=O)c1	Pol kappa inh inconclusive, POLI inh inconclusive, POLH inh 39.8µM (no result: POLB inh)
Cn1c(Sc2ccc(C(=O)O)cc2[N+](=O)[O-])nnc1-c1ccccc1	PI5P4Ka inh -77
